Reference: PubChem BioAssay (NCATS)
Where “and” joins values, the source holds several entries; their conditions need not be identical. Equal values may be shown once. Inconclusive results are not listed. Calls of active or inactive are those of the source. Unless noted, calls come from the whole dose curve.

test system: not listed separately; assay: Primary qHTS to identify inhibitors of SARS-CoV-2 cell entry (AID 1645846); settings: SARS-CoV-2 pseudovirus cell entry assay, luminescence; activity change, negative = inhibition: at 57.1 µM (top of the series) unless noted; note: nearly all actives have a fitted effect of over 45% in size; note: potency is the fitted concentration of half-maximal effect
Summary of the method: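 Luminescence readout (Bright-Glo luciferase) 48 h after pseudoparticle addition. HEK293-ACE2 cells, 1500/well; compound pre-incubation 1 h; Normalized to spike PP and bald PP.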

Row | SMILES | activity change, negative = inhibition | Potency
1 | OCCOc1ccc(/C(=C(/CCCl)c2ccccc2)c2ccccc2)cc1 | -9.9% and -6.02% | –
2 | C[C@H]1[C@H](OC(=O)CCC(=O)O)O[C@@H]2O[C@@]3(C)CC[C@H]4[C@H](C)CC[C@@H]1[C@@]24OO3 | – | 2240 nM (active)
3 | COc1cc2c(cc1O)CCN[C@]21CS[C@@H]2c3c(OC(C)=O)c(C)c4c(c3[C@H](COC1=O)N1[C@@H]2[C@H]2c3c(cc(C)c(OC)c3O)C[C@@H]([C@@H]1O)N2C)OCO4 | -92.8% [at 11.3 µM] | –
4 | CO[C@H](C(=O)[C@@H](O)[C@@H](C)O)C1Cc2cc3cc(O[C@H]4C[C@@H](O[C@H]5C[C@@H](O)[C@H](O)[C@@H](C)O5)[C@@H](O)[C@@H](C)O4)c(C)c(O)c3c(O)c2C(=O)[C@H]1O[C@H]1C[C@@H](O[C@H]2C[C@@H](O[C@H]3C[C@](C)(O)[C@H](O)[C@@H](C)O3)[C@H](O)[C@@H](C)O2)[C@H](O)[C@@H](C)O1 (stereo partly drawn) | -92.7% | –
5 | CC(=O)OC1CC(OC2C(O)CC(OC3C(O)CC(OC4CCC5(C)C(CCC6C5CCC5(C)C(C7=CC(=O)OC7)CCC65O)C4)OC3C)OC2C)OC(C)C1O (stereo not drawn) | -96.7% | –
6 | CNC(C)C(O)c1ccccc1 (stereo not drawn) | -30.3% | –
7 | Cc1cc(-c2ccc(N=Nc3ccc4c(S(=O)(=O)O)cc(S(=O)(=O)O)c(N)c4c3O)c(C)c2)ccc1N=Nc1ccc2c(S(=O)(=O)O)cc(S(=O)(=O)O)c(N)c2c1O | -2.58% | –
8 | Cc1c(N)nc(C(CC(N)=O)NCC(N)C(N)=O)nc1C(=O)NC(C(=O)NC(C)C(O)C(C)C(=O)NC(C(=O)NCCc1nc(-c2nc(C(=O)NCCCN[C@@H](C)c3ccccc3)cs2)cs1)C(C)O)C(O[C@@H]1O[C@@H](CO)[C@@H](O)[C@H](O)[C@@H]1O[C@H]1O[C@H](CO)[C@@H](O)[C@H](OC(N)=O)[C@@H]1O)c1cnc[nH]1 (stereo partly drawn) | -97.1% | –
9 | Nc1nc(NC2CC2)c2ncn([C@H]3C=C[C@@H](CO)C3)c2n1 | – | inactive
10 | COc1ccc2c(c1)OC(C)(C)C(c1ccccc1)C2c1ccc(OCCN2CCCC2)cc1 (stereo not drawn) | – | 15800 nM (active)
11 | COc1cc(CNC(=O)CCCC/C=C/C(C)C)ccc1O | -28.1% and -35.9% | –
12 | C[C@H]1O[C@@H](O[C@H]2[C@@H](O)C[C@H](O[C@H]3[C@@H](O)C[C@H](O[C@H]4CC[C@@]5(C)[C@H](CC[C@@H]6[C@@H]5C[C@@H](O)[C@]5(C)[C@@H](C7=CC(=O)OC7)CC[C@]65O)C4)O[C@@H]3C)O[C@@H]2C)C[C@H](O)[C@@H]1O | -96.3% and -94.1% | –
13 | CO[C@H]1C[C@@H]2CC[C@@H](C)[C@@](O)(O2)C(=O)C(=O)N2CCCC[C@H]2C(=O)O[C@H]([C@@H](C)C[C@@H]2CC[C@@H](O)[C@H](OC)C2)CC(=O)[C@H](C)/C=C(\C)[C@@H](O)[C@@H](OC)C(=O)[C@H](C)C[C@H](C)/C=C/C=C/C=C/1C | – | 20000 nM (active)
14 | C(=C\c1ccncc1)/c1ccccc1 | – | inactive

test system: not listed separately; assay: VSVG counterscreen qHTS to identify inhibitors of SARS-CoV-2 cell entry (AID 1645847); settings: VSV-G pseudotyped particle entry, luciferase; series mostly up to 57.2 µM; note: nearly all actives have a fitted effect of over 65% in size; note: potency is the fitted concentration of half-maximal effect; for activity change, negative = inhibition: % is set by controls: 0 for no effect and ±100 for the full control effect
Summary of the method: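 HEK293-ACE2 cells (Expi293F stably expressing human ACE2) were pretreated with compound for 1 h at 37 °C, then infected with MLV-based VSV-G pseudotyped particles for 48 h. Luciferase luminescence was normalized to VSV-G PP and bald PP wells.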

Row | SMILES | Potency
15 | CO[C@H]1C[C@H](O[C@@H]2[C@H](C)O[C@H](O[C@@H]3/C(C)=C/C[C@@H]4C[C@@H](C[C@]5(C=C[C@H](C)[C@@H](C6CCCCC6)O5)O4)OC(=O)[C@@H]4C=C(C)C(O)[C@H]5OC/C(=C\C=C\[C@@H]3C)[C@]54O)C[C@@H]2OC)O[C@@H](C)[C@@H]1O (stereo partly drawn) | 1360 nM (active)
16 | C[C@H]1[C@H](OC(=O)CCC(=O)O)O[C@@H]2O[C@@]3(C)CC[C@H]4[C@H](C)CC[C@@H]1[C@@]24OO3 | 1210 nM (active)
17 | CO[C@H](C(=O)[C@@H](O)[C@@H](C)O)C1Cc2cc3cc(O[C@H]4C[C@@H](O[C@H]5C[C@@H](O)[C@H](O)[C@@H](C)O5)[C@@H](O)[C@@H](C)O4)c(C)c(O)c3c(O)c2C(=O)[C@H]1O[C@H]1C[C@@H](O[C@H]2C[C@@H](O[C@H]3C[C@](C)(O)[C@H](O)[C@@H](C)O3)[C@H](O)[C@@H](C)O2)[C@H](O)[C@@H](C)O1 (stereo partly drawn) | 152 nM (active)
18 | CN(C)C(=O)c1cc2cnc(Nc3ccc(N4CCNCC4)cn3)nc2n1C1CCCC1 | inactive
19 | Cc1c(N)nc(C(CC(N)=O)NCC(N)C(N)=O)nc1C(=O)NC(C(=O)NC(C)C(O)C(C)C(=O)NC(C(=O)NCCc1nc(-c2nc(C(=O)NCCCN[C@@H](C)c3ccccc3)cs2)cs1)C(C)O)C(O[C@@H]1O[C@@H](CO)[C@@H](O)[C@H](O)[C@@H]1O[C@H]1O[C@H](CO)[C@@H](O)[C@H](OC(N)=O)[C@@H]1O)c1cnc[nH]1 (stereo partly drawn) | 27.1 nM (active)
20 | CCOc1nc2cccc(C(=O)OC(C)OC(=O)OC3CCCCC3)c2n1Cc1ccc(-c2ccccc2-c2nn[nH]n2)cc1 (stereo not drawn) | 429 nM (active)

target: Glutathione peroxidase 1 (Homo sapiens) (UniProt P07203); assay: Primary qHTS Assay for Inhibitors of Recombinant Selenoprotein Glutathione Peroxidase 1 (GPX1) (AID 1845191; active = well fitted inhibition curve with a large enough effect; note: nearly all actives have a fitted effect of over 65% in size); settings: recombinant GPX1, GR-coupled NADPH fluorescence, 15 min; series mostly up to 48.8 µM
Sequence (P07203 whole entry, looked up): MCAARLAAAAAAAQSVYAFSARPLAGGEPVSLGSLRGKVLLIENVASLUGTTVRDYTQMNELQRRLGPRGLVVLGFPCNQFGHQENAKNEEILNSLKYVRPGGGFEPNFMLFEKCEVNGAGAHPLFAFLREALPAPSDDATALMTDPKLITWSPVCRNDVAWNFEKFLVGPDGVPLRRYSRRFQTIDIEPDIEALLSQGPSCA
Summary of the method: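 NADPH consumption tracked by fluorescence at 340/450 nm between t=0 and t=15 min, room temperature. Final mix: 10 nM GPX1, 100 nM glutathione reductase, 1 mM GSH, 0.5 mM NADPH, 0.5 mM cumene hydroperoxide, 0.01% BSA; 30 min compound–enzyme preincubation.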

Row | SMILES | Potency
21 | CNC(C)C(O)c1ccccc1 (stereo not drawn) | inactive
22 | C[C@@]12CCCCC[C@@H](Cc3ccc(O)cc31)[C@H]2N | inactive
23 | NCCS[As](SCCN)c1ccc(Nc2nc(N)nc(N)n2)cc1 | inactive
